According to ChEMBL document CHEMBL3988442, “University of Dundee, Small-Polar-MMV Screening Library” (2021):
Out of some 48,000 compounds screened, about 13,000 (27%) showed an effect of 50% or more. The list shows a part of the results.

Test system: Wolbachia pipientis
Assay: Anti-Wolbachia Cell-Based Screen
Format: functional
Set-up: scale not given: in the data most compounds retested in dose-response had high values
Conditions: 5 µM

Row | Compound | Percent Effect [%]
1 | Cc1cnccc1N1CCCN(C(=O)CCCS(N)(=O)=O)CC1 | 5.967
2 | Cc1nn(C)cc1Cn1cc(Cl)c(N)n1 | -32.62
3 | Cc1cnn(C2CCCN(C(=O)CCNS(C)(=O)=O)C2)c1 (stereo not drawn) | 109.1
4 | Cc1ccc(-c2nnc(CN3CCN(c4ccccn4)CC3)o2)cc1 | 118.2
5 | CCCS(=O)(=O)NCc1cccnc1Oc1ccc(C)c(F)c1F | -1.189
6 | CC(C)c1cc(C(=O)N2CCc3ccccc3C2C(=O)O)nn1C (stereo not drawn) | 7.9
7 | O=C(NC1CC1)[C@H]1CC[C@@H]2[C@@H](CCN2Cc2ccsc2)O1 | -0.273
8 | Cc1noc(CCCC(=O)N2CCCCC2c2nccs2)n1 (stereo not drawn) | 4.452
9 | CCN(Cc1ccoc1)C(=O)c1cc(C)c(C)c(S(N)(=O)=O)c1 | -19.87
10 | Cc1cc(C(=O)N2CCCS2(=O)=O)c(C)o1 | 122.2
11 | Cn1cccc1-c1cc(C(=O)N2CCCC2c2nccs2)[nH]n1 (stereo not drawn) | -11.21
12 | Cc1cccc(C(C(=O)N2CC(Oc3ccccc3F)C2)N(C)C)c1 (stereo not drawn) | 3.868
13 | CC(SCc1cc(Br)cc2cccnc12)C(N)=O (stereo not drawn) | -22.01
14 | COc1ccccc1[C@@H]1CN(C(=O)Cc2csc(C)n2)C[C@H]1C(=O)O | 12.9
15 | OCCN(Cc1nc(-c2ccc3c(c2)OCO3)no1)Cc1cccs1 | 121.2
16 | Cc1ccccc1[C@@H]1CN(Cc2ccc(C(F)(F)F)nc2)C[C@H]1C(=O)O | 28.6
17 | O=C(C1CCOCC1)N1CCCC1c1cncc(CN2CCCC2)n1 (stereo not drawn) | 74.28
18 | CC(=O)N1CCCCCC1C1CCN(Cc2nc(C3CC3)no2)CC1 (stereo not drawn) | -6.899
19 | c1cc(CN2CCC(c3ccnc4nccn34)C2)ccn1 (stereo not drawn) | 128.4
20 | Cn1ccnc1CN1CCC2(CC1)CN(c1cncnc1)C(=O)CO2.O=C(O)C(F)(F)F | -21.12
21 | Cc1ccc(C(=O)O)cc1S(=O)(=O)N(CC(C)O)c1ccccc1 (stereo not drawn) | -9.364
22 | CCC1=N[C@@]2(CC[C@@H]3CN(S(=O)(=O)N(C)C)C[C@@H]32)C(=O)N1CC(C)C | -19.59
23 | CC(C)[C@H]1COC(=O)N1Cc1nccn1C1CC1 | 4.052

Row | Compound | Percent Effect [%]
24 | Cc1cncc(C(=O)NCC2COCc3c(C)nnn3C2)c1 (stereo not drawn) | -1.908
25 | O=C(O)C(F)(F)F.O=C(c1ccoc1)N1CCO[C@]2(CCC[C@H]2COCc2cccnc2)C1 | 1.703
26 | CN(Cc1cc(Br)cn1C)C(=O)c1cc(Cl)ccn1 | -3.777
27 | O=C(c1ccc(F)cc1)N1CCOC(c2nc(-c3ncccn3)no2)C1 (stereo not drawn) | 124.8
28 | CC(C)Nc1ncnc2c1CCN(C(=O)[C@H]1CCCO1)CC2 | 89.47
29 | Cc1cc(F)ccc1C(=O)N1C[C@@H]2COC[C@]2(COCC2CC2)C1 | 3.024
30 | O=C(Cc1cccnc1)N1CCCC(n2cncn2)C1 (stereo not drawn) | 106.6
31 | Cc1ccc(NC(=O)N2CCN(Cc3noc(C4CC4)n3)CC2)cc1 | 4.61
32 | COc1ccc(OC)c([C@@H]2N[C@H](c3nccs3)Cc3ccsc32)c1 | 139.9
33 | COc1cccc(S(=O)(=O)NC2CNC(=O)C2)c1 (stereo not drawn) | 1.379
34 | COCCN1CCN(C(=O)c2ccc(C)cc2F)[C@H]2CS(=O)(=O)C[C@H]21 | 8.657
35 | Cc1noc(CN2CCN(Cc3cccs3)CC2)n1 | 0.5359
36 | Cc1ncsc1CN1CCn2c(COCC3CC3)cnc2C1C.O=C(O)C(F)(F)F (stereo not drawn) | 6.232
37 | CN(Cc1cnn(C)c1)C(=O)C1COCC(=O)N1Cc1ccccc1 (stereo not drawn) | 16.93
38 | Cc1cc2ncc(C(C)NCc3cccnc3)c(C)n2n1 (stereo not drawn) | 0.9631
39 | CNc1ncc(CN(C)C(=O)[C@@]23CNC[C@@H]2CN(C2CCCC2)C3)cn1 | 3.616
40 | Cc1nc(CC(=O)N2CCc3nc(-c4cnccn4)nc(O)c3C2)cs1 | 88.77
41 | CCOCC1CN(C(=O)c2ccco2)Cc2cnn(C)c21 (stereo not drawn) | 93.66
42 | CN(CC1(CO)CCC1)C(=O)c1cc(COc2ccccc2F)[nH]n1 | 109.5
43 | Fc1cccc(-c2nnn3c2COC(CNCc2cccs2)C3)c1.O=C(O)C(F)(F)F (stereo not drawn) | 3.148
44 | COCC(=O)N(CCC(=O)OC)CC1CCCO1 (stereo not drawn) | -0.04842
45 | O=C(O)CC(O)(CC(=O)O)C(=O)O.c1ccc([C@@H]2CN(Cc3ccncc3)C[C@H]2c2cc[nH]n2)cc1 | 114
46 | Cn1cc(CN2CCOC3(CCCN(c4cccc(F)c4)C3)C2)cn1.O=C(O)C(F)(F)F.O=C(O)C(F)(F)F (stereo not drawn) | -4.147

Row | Compound | Percent Effect [%]
47 | Cc1cccc(C2(CNC(=O)CCN3C(=O)CCC3=O)CCCC2)c1 | 3.863
48 | COc1c(CNCc2ccc(Cn3ccnc3)cc2)c(C)nn1C | 103
49 | O=C(NCCOc1ccccc1)c1ccc2c(c1)C(=O)NC2=O | -4.876
50 | COc1ccc(NC2CCN(C3CC3)C2=O)cn1 (stereo not drawn) | -16.66
51 | CCC[C@H]1CN(CCS(C)(=O)=O)C[C@@H]1NC(=O)c1cc[nH]n1 | -12.34
52 | Cc1ccc2cc(C(=O)N3CCN(C(=O)c4ccoc4)CC3)[nH]c2c1 | 0.1699
53 | COc1c(C)cnc(CN(C)C(=O)c2ccccc2O)c1C | -2.97
54 | CN(C)CC(=O)N1CCCC2(CCC(=O)N(CCc3c[nH]cn3)C2)C1 (stereo not drawn) | 10.28
55 | Cc1cnn(C2CCCN(C(=O)CCc3cnn(C)c3)C2)c1 (stereo not drawn) | 94.12
56 | N#Cc1ccc(C(=O)N2C[C@@H](CN3CCCC3)C[C@H](CO)C2)cc1 | 5.863
57 | NCC1CN(C(=O)c2cccc(-n3cccn3)c2)CCO1 (stereo not drawn) | 12.21
58 | CCc1c(C)nc(C)nc1N1C[C@@H](CN(CC)CCO)[C@@H](CO)C1 | 6.908
59 | CCc1ccc(CNC(=O)CCNS(=O)(=O)c2cn(C)c(C)n2)s1 | -8.825
60 | CCc1nc(C2CCCN2C(=O)c2cc(C3CC3)[nH]n2)no1 (stereo not drawn) | -2.923
61 | NCc1ccnc(Oc2ccc(F)cc2)c1 | 111.3
62 | O=C(Cn1cccnc1=O)NC(Cc1cccs1)c1ccccn1 (stereo not drawn) | -8.701
63 | c1csc(-c2nc(CNC3CCc4ncnn4C3)co2)c1 (stereo not drawn) | -0.5039
64 | O=C(NCCc1ccncc1)c1ccc(N2CCOCC2)cc1 | -6.093
65 | COC(=O)CN1CCN(c2nc3c(s2)c(C)nn3C)C(C)C1=O (stereo not drawn) | -10.29
66 | N#Cc1ccc(CN2CCCN(C(=O)CCn3cncn3)CC2)cc1 | -4.749
67 | CC(CNC(=O)NCc1ccsc1)CC1(C)OCCO1 (stereo not drawn) | -12.21
68 | Fc1ccc(CN2CCO[C@H]3[C@H](OCC4CCCC4)CC[C@@H]32)cc1.O=C(O)C(F)(F)F | 109
